CYP2C9 inhib – blocks human cytochrome P450 2C9; CYP2C9 Supersomes, luciferin-H conversion, luminescence; inhibition, % at 5 µM; 96,000 compounds, 20% hits; AID 777;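 active = blocking of liver enzyme CYP2C9 beyond about 50% at 5 µM, limit read from the data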
CYP2C9 activ – activators of human CYP2C9; 96,000 compounds, 1.4% hits; AID 1024; P11712; recombinant CYP2C9, luciferin-H conversion, luminescence; hits give high values; factor 1 = untreated enzyme, 0 = blocked; activation factor at 5 µM;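 active = activation factor of 2 or more for CYP2C9 at a 5 µM dose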;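 also: 0 = sulfaphenazole-blocked wells and 1 = vehicle-only wells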
CYP2C19 activ – increases human CYP2C19 enzyme activity. P33261. recombinant CYP2C19, luciferin-H EGE luminescence; hits give high values; 0 = fully inhibited enzyme, 1 = untreated enzyme. activation factor at 5 µM. 96,000 tested, under 10 active. AID 1025;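 active = activation factor of at least 2 at 5 µM in the primary screen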;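 also: 0 = wells with 2.5 mM tranylcypromine and 1 = vehicle-only wells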
sEH act – increases human soluble epoxide hydrolase activity; P34913; purified human sEH enzymatic activity, activator screen; activation, % at 2 µM; 91,000 compounds, 0.04% hits; AID 717; in the data active = activation above about 37%
Target sequence (P34913 whole entry, looked up): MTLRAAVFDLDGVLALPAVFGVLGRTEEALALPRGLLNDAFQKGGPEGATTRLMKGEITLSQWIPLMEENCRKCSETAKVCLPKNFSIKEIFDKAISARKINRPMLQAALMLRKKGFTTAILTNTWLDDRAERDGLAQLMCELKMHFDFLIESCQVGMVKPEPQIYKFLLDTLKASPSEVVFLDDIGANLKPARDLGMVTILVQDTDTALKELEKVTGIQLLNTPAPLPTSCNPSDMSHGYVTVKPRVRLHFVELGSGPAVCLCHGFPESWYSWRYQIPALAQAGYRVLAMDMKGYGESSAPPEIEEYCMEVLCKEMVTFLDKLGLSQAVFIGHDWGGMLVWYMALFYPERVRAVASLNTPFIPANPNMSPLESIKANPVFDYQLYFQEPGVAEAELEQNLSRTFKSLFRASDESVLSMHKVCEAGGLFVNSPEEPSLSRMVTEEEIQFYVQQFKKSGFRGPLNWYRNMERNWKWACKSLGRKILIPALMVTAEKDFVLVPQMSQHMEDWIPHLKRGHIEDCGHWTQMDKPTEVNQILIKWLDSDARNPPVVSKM
sEH inh – soluble epoxide hydrolase (human) inhibition. P34913. recombinant human sEH enzymatic activity assay. inhibition, % at 2 µM. 91,000 compounds, 0.34% hits. AID 707; in the data active = inhibition above about 80%
CYP2C19 inhib – inhibitors of human CYP2C19; P33261; CYP2C19 Supersomes, luciferin-H EGE luminescence, 30 min; inhibition, % at 5 µM; 96,000 compounds, 21% hits;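 active = CYP2C19 inhibition above a set limit at 5 µM in the primary screen, cut at about 50% in these data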;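 also: plate controls were negative control wells for no effect and 2.5 mM tranylcypromine positive control for full effect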
An asterisk follows results filed as active. Sampled rows, rich in hits. Any-hit rate of the full collection: about 27%.

O=C(CC12CC3CC(CC(C3)C1)C2)NCC(=O)N1CCc2ccccc2C1 was read as CYP2C9 inhib 0, CYP2C9 activ 1, CYP2C19 activ 0.9, sEH act -12, sEH inh 14 and CYP2C19 inhib 12.
`CCc1c(C(=O)O)[nH]c2ccc(Br)cc12` gave CYP2C9 inhib 26, CYP2C9 activ 0.7, CYP2C19 activ 1, sEH act -6, sEH inh 4 and CYP2C19 inhib -2.
`CC1CN(S(=O)(=O)c2ccc(NC(=O)CCN3C(=O)c4ccccc4C3=O)cc2)CC(C)O1` (centres undefined) gave CYP2C9 inhib 57*, CYP2C9 activ 0.4, CYP2C19 activ 1, sEH act -34, sEH inh 35 and CYP2C19 inhib 1.
COc1ccc(OC)c(NC(=O)CCNS(=O)(=O)c2cccs2)c1 was read as sEH act 2 and sEH inh 0.
Screening CCS(=O)(=O)N1CCCC(C(=O)N2CCc3ccccc3C2)C1 (centres undefined) returned CYP2C9 inhib -16, CYP2C9 activ 1.2, CYP2C19 activ 0.7, sEH act 2, sEH inh 0 and CYP2C19 inhib 28.
Screening CCN1CCN(c2ncc(C(=O)Nc3cc(Cl)ccc3OC)c3ccccc23)CC1 returned CYP2C9 inhib -66, CYP2C9 activ 1.7, CYP2C19 activ 0.8 and CYP2C19 inhib 15.
`Cc1ccc2sc(NC(=O)CSc3nc(C)cc(C)c3C#N)nc2c1` gave CYP2C9 inhib 68*, CYP2C9 activ 0.3, CYP2C19 activ 0.3, sEH act 11, sEH inh -8 and CYP2C19 inhib 68*.
`Fc1ccc(-c2nc3nc4ccccc4nc3n2Cc2ccco2)cc1` gave CYP2C9 inhib 29, CYP2C9 activ 0.7, CYP2C19 activ 0.9, sEH act -11, sEH inh 10 and CYP2C19 inhib 13.
Screening CCCn1c(N)c(C(=O)CSc2nc(C)cs2)c(=O)n(C)c1=O returned CYP2C9 inhib 19, CYP2C9 activ 0.8, CYP2C19 activ 0.7, sEH act -8, sEH inh 11 and CYP2C19 inhib 31.
Screening CCOC(=O)CC(=O)CSC1=C(C#N)C(c2ccccc2OC)CC(=O)N1 (centres undefined) returned CYP2C9 inhib 63*, CYP2C9 activ 0.4, CYP2C19 activ 0.4 and CYP2C19 inhib 62*.
For Cc1ccc(-c2nn(-c3ccccc3)cc2/C=N/NC(=O)c2ccc(Br)o2)cc1 the results were CYP2C9 inhib 52*, CYP2C9 activ 0.5, CYP2C19 activ 0.7, sEH act 0, sEH inh 0 and CYP2C19 inhib 29.
`Cc1nn(Cc2ccc(Cl)cc2)c(=O)n1N(C)c1ncc(C(F)(F)F)cc1Cl` gave CYP2C9 inhib 50, CYP2C9 activ 0.5, CYP2C19 activ 0.3, sEH act 2, sEH inh -3 and CYP2C19 inhib 73*.
`O=C(CN1C(=O)c2cccc3cccc(c23)C1=O)N1CCCCCC1` gave CYP2C9 inhib -4, CYP2C9 activ 1, CYP2C19 activ 1.1, sEH act -7, sEH inh 6 and CYP2C19 inhib -9.
For Cc1cccc(Oc2ncnc3oc(-c4ccccc4)cc23)c1C the results were CYP2C9 inhib 54*, CYP2C9 activ 0.5, CYP2C19 activ 0.7, sEH act 2, sEH inh 1 and CYP2C19 inhib 28.
CCn1c(SCC(=O)c2ccc(Cl)cc2)nnc1C(C)C was read as CYP2C9 inhib -16, CYP2C9 activ 1.2, CYP2C19 activ 0.2, sEH act 4, sEH inh -7 and CYP2C19 inhib 77*.
`Cc1cc(C(=O)NNC(=S)NC(=O)/C=C/c2ccccc2Cl)n[nH]1` gave CYP2C9 inhib 27, CYP2C9 activ 0.7, CYP2C19 activ 1.2, sEH act 3, sEH inh -1 and CYP2C19 inhib -16.
Screening C[C@H](NC(=O)Nc1ccc2c(c1)OCCO2)C(=O)O returned CYP2C9 inhib -4, CYP2C9 activ 1, CYP2C19 activ 1.1, sEH act 1, sEH inh 0 and CYP2C19 inhib -12.
For CCCCNc1c([N+](=O)[O-])cc(C)cc1[N+](=O)[O-] the results were CYP2C9 inhib 20, CYP2C9 activ 0.8, CYP2C19 activ 0.9, sEH act -5, sEH inh 7 and CYP2C19 inhib 14.
CCOC(=O)Nc1sc(NS(=O)(=O)c2ccc(C)cc2)nc1C was read as CYP2C9 inhib 58*, CYP2C9 activ 0.4, CYP2C19 activ 1, sEH act 3, sEH inh -4 and CYP2C19 inhib 4.
